The campaign covered roughly 360,000 compounds. About 9,100 (2.5%) were called active. Inconclusive results (about 4%) are left out. What follows is part of a selection rich in actives, with near analogues and random picks from the rest. Values without a mark were called inactive. Cut-off read from the data, not from the text of the source: active = max response below about -50%; inconclusive = no clear call, values can overlap the other calls; inactive = above that.
Molecular target: D(3) dopamine receptor (Homo sapiens) (UniProt P35462)
Test: qHTS of D3 Dopamine Receptor Antagonist: qHTS
Settings: D3R cells, DiscoveRx beta-arrestin luminescence, antagonist mode; hits give low values
Procedure, shortened: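 Cells plated overnight at 1500 cells/well, then exposed to library compounds with dopamine controls for 90 minutes at 37 degrees C. DiscoveRx reagent added for 30–60 minutes at room temperature; luminescence read, quantitative HTS format.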
% is set by controls: 0 for no effect and ±100 for the full control effect.

Chain of D(3) dopamine receptor (Homo sapiens) (P35462 whole entry, looked up): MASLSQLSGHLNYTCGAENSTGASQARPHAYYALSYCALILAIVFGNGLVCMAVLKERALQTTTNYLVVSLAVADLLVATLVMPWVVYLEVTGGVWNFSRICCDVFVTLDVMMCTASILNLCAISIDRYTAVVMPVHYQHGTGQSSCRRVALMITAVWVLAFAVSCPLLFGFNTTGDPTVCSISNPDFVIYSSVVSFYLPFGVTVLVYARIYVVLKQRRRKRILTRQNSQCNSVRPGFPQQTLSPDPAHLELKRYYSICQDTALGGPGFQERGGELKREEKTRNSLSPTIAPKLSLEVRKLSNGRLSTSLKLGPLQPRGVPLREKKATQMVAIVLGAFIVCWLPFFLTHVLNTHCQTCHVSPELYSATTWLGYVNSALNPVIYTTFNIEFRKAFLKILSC

SMILES	max response, negative = inhibition
COC(=O)COc1ccc(S(=O)(=O)N2CCOCC2)cc1	20.2%
CC(C(=O)O)n1cnc2sc3c(c2c1=O)CCCC3 (stereo not given)	20%
COC(=O)[C@]12CCCCC=C1N(Cc1ccc(Cl)cc1Cl)C(=O)[C@H](CC(=O)NCc1cccc3ccccc13)C2	-15.1%
COc1cccc(-c2cc3nc(NCc4ccccc4OC)n(C)c(=O)c3s2)c1	23.1%
CC(OC(=O)c1ccc(NC(=O)CC#N)cc1)C(=O)Nc1ccc(S(=O)(=O)N2CCCC2)cc1 (stereo not given)	2.56%
COC(=O)C1=C(C)NC2=C(C(=O)c3ccccc32)C1c1ccc(-c2ccc(C(=O)O)cc2)o1 (stereo not given)	-75.7% (active)
CC1CN(C(=O)CCC(=O)NC2CCN(Cc3ccccc3)CC2)c2ccccc2O1 (stereo not given)	-13.6%
CCCC(=O)N1CCC1(C)C(=O)NCc1ccc(C(C)C)cc1 (stereo not given)	-6.82%
COc1ccc(Nc2ccc3ccccc3c2)cc1	-3.21%
OC[C@@H]1CN(Cc2cccs2)C[C@H](n2cnc3c(Nc4ccccc4)ncnc32)O1	-4.85%
COc1ccc(NC(=O)CN(C)C(=O)c2cc(C3CC3)nn2-c2ccccc2)cc1	-0.552%
COc1nc(NC2CCCCC2)nc(N2CCCCCC2)n1	-62.8% (active)
C[C@@H]1CN([C@H](C)CO)C(=O)CCCn2nncc2CO[C@@H]1CN(C)C(=O)OCc1ccccc1	-23.6%
CC1(C(=O)NCc2ccccc2)CN(S(C)(=O)=O)CC(=O)N1CC(F)(F)F (stereo not given)	17.5%
COc1ccc2[nH]cc(/C=C(/C#N)S(=O)(=O)c3ccccc3)c2c1	-50.9% (active)
COc1cccc(NC(=O)[C@H](Cc2c[nH]c3ccccc23)NC(=O)[C@@H]2Cc3ccccc3CN2)c1	0%
CCCNC(=O)c1cc(C2CCCCN2S(=O)(=O)c2cn(C)cn2)on1 (stereo not given)	0.438%
CC(C)Cc1ccc(-c2cc3nc(NCc4cccc(Cl)c4)ccn3n2)cc1	16.3%
CCOC(=O)c1sc(NC(=O)c2cc(S(=O)(=O)N3CCOCC3)ccc2C)nc1C	-55.1% (active)
Cc1nccn1-c1ccc(NC(=O)[C@H]2O[C@@H](n3cnc4c(N)ncnc43)[C@H](O)[C@@H]2O)cc1	9.64%

SMILES	max response, negative = inhibition
COc1ccc(CNC(=O)C[C@H]2C[C@H](C(=O)N3CCOCC3)[C@@]3(CCC4CCCC4)c4[nH]c5ccc(Cl)cc5c4CCN3C2=O)cc1OC	-63% (active)
CCCC/C=C/c1cccc2nncn12	11.2%
COc1cccc(CN2CCN(Cc3ccc4cccc(F)c4n3)CC2CCO)c1 (stereo not given)	-65.2% (active)
Cc1cc(=O)[nH]c(SCC(=O)Nc2ccc(Br)cc2)n1	-12.6%
O=C(NCc1ccc(F)cc1)c1cc(C2CCCCN2C(=O)C2CCCCC2)on1 (stereo not given)	2.42%
OC(COc1ccc2c(c1)CCC2)CN1CCN(c2cccc(Cl)c2)CC1 (stereo not given)	0%
CC(C)(C)C1CCC(=O)N2CCC[C@]2(c2ccccc2)C1 (stereo not given in full)	0%
O=C(Nc1sc2c(c1C(=O)O)CCC2)c1ccccc1F	-1.53%
COc1ccc(NC(=O)Nc2cccc3cccnc23)cc1	-66.6% (active)
O=C1c2ccccc2C(=O)c2c1cccc2N1CCN(Cc2ccccc2)CC1	-83% (active)
O=S1(=O)CC(N2CCN(Cc3ccccc3F)CC2)CN1Cc1cn(Cc2ccccc2)nn1 (stereo not given)	0%
O=[N+]([O-])c1ccc(N2CCN(c3ccc(F)cc3)CC2)cn1	1.91%
C[C@@H]1CC2=C(C(=O)OC(C)(C)O2)[C@@H](C2CC2)O1	20%
CCOc1ccc(CC(=O)NC2CCN(Cc3ccccc3)CC2)cc1	-12.8%
COC(=O)C[C@H]1C[C@@H]2c3cc(NC(=O)Nc4ccccc4)ccc3O[C@@H]2[C@@H](CO)O1	17.9%
FC(F)(F)c1cccc(Cc2noc(CN3CCC(N4CCCCC4)CC3)n2)c1	43.6%
CC1=C(C(=O)N2CCOCC2)CC(CC(=O)NCC2CCCCC2)C(=O)N1Cc1ccc(F)cc1 (stereo not given)	-11.1%
C=C(C)C(=O)O[C@H]1C/C(C)=C\C(=O)/C=C(\C)[C@H](O)[C@@H]2OC(=O)C(=C)[C@@H]21	-61.4% (active)
O=C(NCc1nnnn1-c1ccc(Cl)cc1)c1ccc2c(c1)OCO2	-11.2%
CCOC(=O)C1=CC[C@@H](c2ccccc2)N(S(=O)(=O)c2ccc(C)cc2)[C@H]1c1cccc(OC)c1	11.2%

SMILES	max response, negative = inhibition
Cc1ccccc1C#CC1=CC(=O)CC(C)(C)C1	-9.95%
CN(C)Cc1ccccc1C1(O)c2ccccc2CSc2ccccc21 (stereo not given)	-12.3%
O=[N+]([O-])c1ccc(CN2CC(N3CC=CC3)CS2(=O)=O)cc1 (stereo not given)	9.3%
COCCNC(=O)C1C(=O)Nc2ccccc2C(=O)N1c1ccc2c(c1)OCCO2 (stereo not given)	5.54%
S=C(NCCCc1ccccc1)Nc1ccc(Br)cc1	11.9%
COc1cccc(CNc2nc(NCc3cccs3)nc3ccsc23)c1	-28.6%
O=C(CSc1ncn[nH]1)Nc1ccc(Br)cc1Br	-17.2%
COC(=O)[C@]12CCCCC=C1N(Cc1ccc3c(c1)OCO3)C(=O)[C@H](CC(=O)N1CCOCC1)C2	6.26%
Cc1cccc(C)c1-n1nnnc1C1(C)CCC(=O)N1CCOc1ccccc1 (stereo not given)	8.1%
Cc1ccc(NS(=O)(=O)c2ccc(N/N=C/c3ccccc3OCC(=O)O)c([N+](=O)[O-])c2)c(C)c1	-17%
O=C(NCc1ccccc1)C1c2ccccc2OCC(=O)N1C1CC1 (stereo not given)	3.07%
CC(=O)Nc1ccc(S(=O)(=O)N2CCN(CCCOc3cc(C)ccc3C)CC2)cc1	15.6%
CCCS(=O)(=O)NC(=O)C1(C)CCCN(C(=O)c2cc(C)on2)C1 (stereo not given)	2.9%
CSc1nnc(NC(=O)c2nc(S(=O)(=O)Cc3ccc(C)cc3)ncc2Cl)s1	-83.3% (active)
Cc1cccc2c1-c1sc(C(=O)NCCCN3CCc4ccccc4C3)cc1CO2	-63.3% (active)
CCc1ccc(NC(=O)N2CCc3ccccc3C2)cc1	-11%
CCc1nc2ccc(C(=O)Nc3ccc(OC)c(OC)c3)cn2c1N(C)C(=O)c1cccc(OC)c1	-28%
OCCC#Cc1ccc(CN2CCN(Cc3ccsc3)C(CCO)C2)cc1 (stereo not given)	-22.9%
CCCOc1ccc(Cn2c(O)cc(=O)[nH]c2=O)cc1	-8.86%
C[C@H](CO)N1C[C@H](C)[C@H](CN(C)C(=O)c2ccncc2)OCc2ccccc2-c2c(n(C)c3ccccc23)C1=O	-9.27%
